# Reference: PubChem BioAssay (NCI)
# Several values for one entry are separate records, joined by “and”; a condition that tells them apart may be missing. Equal values may be shown once. About 79,000 compounds went through this panel and 15% of them were active in at least one assay; those are over-represented in the sample as a whole. Unmarked numbers belong to inactive results. Activity calls are given as the source filed them. Cut-off read from the data, not from the text of the source: active = growth inhibition above about 70%; inactive = the rest.
# How the values were obtained:
# [1] = NCI Yeast Anticancer Drug Screen. Data for the rad50 strain (AID 155);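 note: 0% = growth of vehicle-only cultures of the same strain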; conditions: S. cerevisiae rad50 strain growth inhibition, stronger effect = higher value; at 50.0 µM unless noted
# Outline: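 Cells are treated with compound, grown, and their growth is then scored against vehicle-only cultures of the same repair-deficient yeast strain.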
# [2] = NCI Yeast Anticancer Drug Screen. Data for the mec2-1 strain (AID 157); conditions: S. cerevisiae mec2-1 strain, stronger effect = higher value; at 50.0 µM unless noted
# Outline: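 Mutant yeast (mec2-1) grown with compound; growth inhibition relative to vehicle control reported.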
# [3] = NCI Yeast Anticancer Drug Screen. Data for the sgs1 mgt1 strain (AID 161);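 note: 0% = growth of cultures given vehicle only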; conditions: S. cerevisiae sgs1 mgt1 strain, stronger effect = higher value; at 50.0 µM unless noted
# Outline: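 This yeast growth screen uses a strain with defined DNA-repair lesions; compound-treated growth is compared with vehicle-treated growth.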
# [4] = NCI Yeast Anticancer Drug Screen. Data for the cln2 rad14 strain (AID 165);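 note: 0% = growth equal to vehicle treated cultures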; conditions: S. cerevisiae cln2 rad14 strain, stronger effect = higher value; at 50.0 µM unless noted
# Outline: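 Readout is yeast growth inhibition versus vehicle-treated controls, using a strain with cln2 and rad14 alterations exposed to compound.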
# [5] = NCI Yeast Anticancer Drug Screen. Data for the bub3 strain (AID 167); conditions: S. cerevisiae bub3 mutant strain, stronger effect = higher value; at 50.0 µM unless noted
# Outline: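 Part of a panel of yeast mutants defective in DNA damage repair or cell cycle regulation. Each strain is grown with compound, and inhibition is calculated relative to solvent-treated cultures.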
# [6] = NCI Yeast Anticancer Drug Screen. Data for the mlh1 rad18 strain (AID 175); conditions: S. cerevisiae mlh1 rad18 strain growth inhibition, stronger effect = higher value; at 50.0 µM unless noted
# Outline: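 Genetically defined yeast (DNA repair-deficient) exposed to compounds; growth inhibition determined relative to vehicle.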
Compound,growth inhibition [1],growth inhibition [2],growth inhibition [3],growth inhibition [4],growth inhibition [5],growth inhibition [6]
CCOCCOC(=O)COc1ccccc1,12.8%,16.4%,17.6%,7%,-7.85%,3.65%
O=c1n(-c2ccccc2)c(=O)n2n1C1C3C4C5C3C2C5(F)C41 (stereo not drawn),-7.3%,8.45%,5.95%,13.7%,6.75%,12.3%
COC(=O)c1nnn(-c2ccc(Cl)cc2C)c1C(=O)c1ccc(OC)cc1,-33.4%,0.95%,-11.8%,-2.45%,-9.1%,-20.2%
CCCCCCCCOC(=O)Nc1ccc(S(=O)(=O)NC2CCCCC2)cc1,7.05%,-2.9%,14.1%,37.8%,10.8%,20.6%
COc1ccc(C(C)(OC)c2cc(C(C)(C)C)c(O)c(C(C)(C)C)c2)cc1 (stereo not drawn),-19.2%,-12.6%,-20.2%,-0.55%,-2.05%,-21.6%
CC(=O)Oc1cc(OC(C)=O)c2c(OC(C)=O)c3c(OC(C)=O)cc(C)cc3cc2c1,40.5%,19.8%,39.5%,31.6%,9.3%,20.1%
Clc1cccc(C2ON=C(c3ccccc3)N2C23CC4CC(CC(C4)C2)C3)c1Cl (stereo not drawn),10.3%,-6.55%,7.95%,-13.5%,-4%,-3.95%
Cc1cc([N+](=O)[O-])c(Nc2ccc(C)c(Cl)c2)c([N+](=O)[O-])c1,8.15%,36.7%,29.6%,-8.05%,52.1%,33.6%
Clc1nn2cnnc2c2ncccc12,2.8%,-0.45%,2.95%,-13.3%,15.2%,16.4%
CC1CCC(c2ccccc2)(c2ccccc2)C1=O (stereo not drawn),11.8%,-1.8%,-2.5%,-15%,-1.15%,-2.25%
O=S(=O)(O)c1ccc2c(ccc3ccccc32)c1,-18.4% and -3.8%,-0.25% and -18.4%,-2.9% and -14.2%,-0.9% and 21.6%,1.35% and 28.1%,5.7% and -23.1%
O=C(O)c1cc([N+](=O)[O-])cc2c(=O)c3cnccc3[nH]c12,-23.6%,-0.35%,-1.95%,-25.6%,-8.5%,-9.7%
CCC[CH2][Sn]1([CH2]CCC)[O]C2C(CO)OC(n3c(Br)c(C#N)c4c(N)ncnc43)C2[O]1 (stereo not drawn),98.4% (active),98.5% (active),98.7% (active),98.7% (active),97.7% (active),98% (active)
O=c1[nH][nH]c(=O)c2c([N+](=O)[O-])cccc12,-17.6%,-8.6%,-3.8%,-37.5%,0.35%,-0.35%
CC(C)NCC(O)c1ccc(O)c(O)c1 (stereo not drawn),31.9% and -20.8%,-10.6% and -23.4%,-3.35% and 16.2%,14.7% and -52%,18.7% and 27.4%,-0.1% and -4.95%
O=C(O)/C(I)=C(\I)c1ccccc1,-0.55%,-6.7%,4.7%,-9.3%,2.45%,8.5%
CC1=NCC23CC(=O)C4C(CCC5(C)CC(O)CCC45C)C2CCC13 (stereo not drawn),0.85%,-0.95%,7.6%,-36.6%,20.4%,1.9%
CCO[C@@H]1OC(=O)[C@H]2C(c3ccccc3Cl)=NO[C@@H]12,-33.1%,-30.9%,-13.2%,-6.65%,14.2%,0.35%
N#CNC(N)=NCCO,-22.2%,-2.25%,-36.9%,-12%,-28.5%,-20.6%

Compound,growth inhibition [1],growth inhibition [2],growth inhibition [3],growth inhibition [4],growth inhibition [5],growth inhibition [6]
C=C(NC(=O)C(c1ccccc1)c1ccccc1)C(=O)O,21.6%,11.7%,-1.15%,-25.1%,-1.9%,17.4%
CC1=N[C@@H](C(=O)NCC(N)=O)Cc2c1[nH]c1ccccc21,11.7%,10.1%,8.65%,-7.85%,-4.25%,4.4%
CCc1ccc2c(-c3ccccc3)c3c(-c4ccccc4)c4ccccc4c(-c4ccccc4)c3c(-c3ccccc3)c2c1,16.6%,7.3%,-5.8%,-28.4%,-8.15%,23.4%
C=CCc1cn(C2CC(OC(=O)c3ccc(Cl)cc3)C(COC(=O)c3ccc(Cl)cc3)O2)c(=O)[nH]c1=O (stereo not drawn),-8.85%,-3.6%,-18.8%,-8.6%,0.6%,-2.4%
O=C1C(O)=C(O)C(Br)=C/C1=C(/c1ccccc1S(=O)(=O)O)c1cc(Br)c(O)c(O)c1O,9.65%,6.9%,15.5%,1.8%,-0.2%,18.4%
C=C1CC(COc2ccc3c(C)c(C)c(=O)oc3c2C)(c2ccccc2)OC1=O (stereo not drawn),8.85%,-3.75%,23.9%,4.85%,6.7%,21.4%
O=C(CC(=O)Nc1ccccc1Cl)NNC(c1cc(N=Nc2ccc(Br)cc2)ccc1O)P(O)O (stereo not drawn),1.8%,0.3%,16.6%,13.4%,-8.25%,-2.35%
O=C1NCCCC1C(=O)Nc1cccc2c1NCCC2 (stereo not drawn),-10.2%,-40.4%,0.95%,-1.45%,39.6%,-32.4%
C#CC(=O)CCC,26.6%,-5.8%,-4.7%,-1.1%,32.5%,15.6%
c1ccc(-n2ncn[n+]2-c2ccccc2)cc1,6.55%,4.4%,-0.3%,28.4%,32.8%,5.15%
COc1cccc2c1OC1(N3CCOCC3)CCCCC1C2C[N+](=O)[O-] (stereo not drawn),6.8%,-14%,12.3%,3.35%,-7.9%,-11.1%
Nc1ccc(N=Nc2c(S(=O)(=O)O)cc3ccccc3c2S(=O)(=O)O)cc1,-23%,-30.4%,-38.2%,-18.3%,-46.5%,-27.6%
O=S1(=O)CCC(c2ccccc2)C1 (stereo not drawn),2.3%,-10.7%,-13.8%,0.45%,-12.3%,-7.15%
C=CCNC1=C(NC(C)=O)C(=O)c2ccccc2C1=O,16.1%,0.95%,4.8%,-31.2%,28.6%,12.4%
N#CC1=C(N)OC(C2CC2)=C(C#N)C1c1ccco1 (stereo not drawn),-9.75%,-14.1%,-11.1%,4.45%,-24.8%,-11.9%
C/C=C/C(=O)Nc1cccc(OC(=O)NC(C)(C)C)c1,9.2%,13.1%,3.55%,-2%,18%,1.65%
CC1=C(C(=O)CC(=O)C(=O)Nc2ccc(Cl)cc2C)Sc2ccccc2N1,-4.7%,3.25%,-26.6%,9.35%,6.7%,-22.6%
Cc1ccc(C(=O)CC(Sc2ccccc2N)c2c(Cl)cccc2Cl)c(C)c1 (stereo not drawn),-7.4%,-26.4%,3.8%,-4.5%,-11.1%,-16.5%
CS/C(=N\c1nccs1)NC(=O)c1cccc(Cl)c1,7.65%,20.4%,30.2%,18.8%,22.4%,10.8%
